Test results: PubChem BioAssay AID1851 (National Center for Advancing Translational Sciences (NCATS), 2009)
Where “and” joins values, the source holds several entries; their conditions need not be identical. Equal values may be shown once. Among all 16,000 compounds or so, about 4,000 (25%) were called active. About 26% were inconclusive and are not listed. Calls come from the whole dose curve; as a rule, active = well fitted curve in the direction sought with a large enough effect; inconclusive = small, poorly fitted or top-dose-only effect, or effect the other way; inactive = no such curve, though single readings can be large or run the other way. Only a sample is shown. Some structures have more than one record in an assay (separate samples or runs), and their calls can disagree.

Biological target: Cytochrome P450 2C9 (Homo sapiens) (UniProt P11712)
Sequence (P11712 whole entry, looked up): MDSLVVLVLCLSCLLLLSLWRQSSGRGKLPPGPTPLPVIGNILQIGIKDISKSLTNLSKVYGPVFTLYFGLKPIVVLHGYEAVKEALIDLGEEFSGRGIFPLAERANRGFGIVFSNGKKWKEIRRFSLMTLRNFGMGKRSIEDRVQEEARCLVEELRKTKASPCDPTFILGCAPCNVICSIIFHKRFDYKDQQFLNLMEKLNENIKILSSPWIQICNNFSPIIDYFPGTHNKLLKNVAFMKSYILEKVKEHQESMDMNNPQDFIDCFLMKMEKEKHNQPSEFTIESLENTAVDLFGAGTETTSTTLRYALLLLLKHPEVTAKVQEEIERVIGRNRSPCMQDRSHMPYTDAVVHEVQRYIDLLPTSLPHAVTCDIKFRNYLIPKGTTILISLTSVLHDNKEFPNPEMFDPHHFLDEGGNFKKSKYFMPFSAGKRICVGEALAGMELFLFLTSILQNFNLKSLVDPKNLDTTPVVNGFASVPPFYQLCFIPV
Experiment: Cytochrome panel assay with activity outcomes
Conditions: recombinant CYP, pro-luciferin dealkylation, luminescence, p450-cyp2c9; series mostly up to 57.1 µM; activity, negative = inhibition: at the top concentration
% is set by controls: 0 for no effect and ±100 for the full control effect.

activity, negative = inhibition, inactive:
Cc1cccc(C(=O)NNC(=O)C(=O)NC(C)(C)C)c1 -6.6%, COc1cc(NC(=O)c2ccc(COCC(F)(F)F)cc2)cc(OC)c1OC 22.1%, CO[C@H]1COC(=O)C/C=C\[C@@H](C)[C@H](OC)COC(=O)CCC[C@@H]1C 9.38% [at 11.4 µM], Cn1ncc([N+](=O)[O-])c1C(=O)N1CCOCC1 3.73%, COCCn1c(=O)c(-c2cc(F)cc(F)c2)nc2cnc(N3CCOCC3)nc21 2.7%, CC(C)CSC[C@@H]1O[C@H](n2cnc3c(N)nccc32)[C@H](O)[C@@H]1O 3.85% [at 11.4 µM], CN(C)C(=O)c1ccc(-c2cncnc2NCCc2cnc[nH]2)cc1 -10.2% [at 2.29 µM], COc1ccc(-c2nc(CSCC(=O)NCC3CCCO3)c(C)o2)cc1OC (stereo not drawn) -29.9%, Cc1c(N2CCCC2)cc2c(c1NC(=O)c1ccccc1Cl)C(C)(C)CC2(C)C -14.9% [at 11.4 µM], COc1ccc(C2C(C(=O)N3CCN(C)CC3)c3ccccc3C(=O)N2C2CCCCC2)cc1 (stereo not drawn) -14%, CNC(=S)NNC(=O)COc1ccccc1C 32.9%, Cc1ncn(-c2ccccc2O)c1C 9.91% [at 11.4 µM], CCOC(=O)N/N=C1/C[C@@H](O)[C@@H](O)[C@@H]2[C@@H]3C(=O)N(Cc4ccccc4)C(=O)[C@H]3CC[C@H]12 -12.9% [at 11.4 µM], CN[C@@H](c1ccncc1)[C@@H](NC)c1ccncc1 -8.04% [at 11.4 µM], CCOC(=O)c1ccc(OC(=O)CCCCCN=C(N)N)cc1 6.9%, COCCNc1ncnc2ccc(-c3cccc(OC)c3)cc12 26.2% [at 2.29 µM], C[C@@]12C[C@H](O)[C@@H]3[C@H](CCC4=CC(=O)CC[C@]43C)[C@H]1CC[C@@H]2c1csc(N)n1 0.854% [at 11.4 µM], O=C(Nc1ccccc1)N1CCC2(CC1)CCN(C(=O)c1csnn1)CC2 -13.4%, CC(=O)N1CCC2(CC1)CCN(c1cccc(-c3ccccc3)c1)CC2 -15%, CCN1CCN(C(=O)C2c3cc(OC)c(OC)cc3C(=O)N3CCc4ccccc4C23)CC1 (stereo not drawn) 1.31%, O=C(O)[C@@H]1[C@@H]2C[C@H]3c4[nH]c5ccccc5c4CCN3C[C@@H]2CC[C@@H]1O 13.2% [at 25.6 µM], Cn1cc(-c2nc3cnc(N4CCNCC4)nc3n(-c3ccccc3)c2=O)c2ccccc21 -8.65%, Cn1c(C(F)(F)F)nc2c(=O)oc3ccccc3c21 -17.9%, C[C@@H](C(=O)Nc1ccc2ccccc2c1)[C@@H]1C[C@@]1(C)[C@@H](NC(=O)OCc1ccccc1)c1ccccc1 6.52%, O=C(NCCC[N+]1=CC=N[C@H]1c1ccccc1)N1CCCc2nc(-c3ccc(Br)cc3)ccc21 -48.1% [at 11.4 µM], CC(C)(CO[C@H]1C[C@H]2CC[C@@]1(C)C2(C)C)[N+](=O)[O-] -3.36% [at 11.4 µM], CC(C)(C)NC[C@@H](O)c1ccc(O)c(CO)n1 6.16% [at 11.4 µM], Cc1cccc(CN2CCN([C@@H](c3ccccc3)c3ccc(Cl)cc3)CC2)c1 -14.8% [at 25.6 µM], NCC[C@H](N)C(=O)O 0.553% [at 11.4 µM], CN(C)Cc1ccccc1-c1nccc(NC2CC2)n1 5.88% [at 2.29 µM], O=C(O)CCC(=O)N1CCC[C@H]1C(=O)O 21.5%, COc1cccc(-c2nc(NCc3cccs3)c3ccccc3n2)c1 -29.3% [at 2.29 µM], Cc1cccc(-n2ncc3c(Nc4c(C)n(C)n(-c5ccccc5)c4=O)ncnc32)c1 9.11%, COCCn1c(=O)c(-c2ccc(OC)cc2)nc2cnc(N3CCOCC3)nc21 17.6%, CCN(CC)CCOC(=O)c1c(C)n(C)c2ccc(OC)cc12 5.37%, O=C(NCCCN1CCOCC1)c1cc(C(=O)C2CC2)c[nH]1 33%, Nc1nc2n[nH]nc2c(=O)[nH]1 -12.4% [at 25.6 µM], COc1ccc(-c2nc(C#N)c(N3CCC(C(N)=O)CC3)o2)cc1OC -30.1%, O=[N+]([O-])c1nccn1C[C@H](O)CN1CCCCC1 0.319% [at 11.4 µM], COCCn1c(=O)c(-c2ccc(Cl)cc2)nc2cnc(N(C)C)nc21 -16%, COc1ccc(NC2=NC(=S)N(c3ccc(C)cc3)C23CCCCC3)cc1 20.2%, COc1cccc(C2=NOC(C(=O)NCCN3CCOCC3)C2)c1 (stereo not drawn) -23.4%, O=C(O)CCC(=O)c1ccc2ccc3cccc4ccc1c2c34 4.8% [at 11.4 µM], COc1cc2c(CCNC(C)=O)c[nH]c2cc1O -7.58%, CCNC(=S)NNC(=O)Cc1ccccc1 -11.7%, CS(=O)(=O)Nc1cccc(-c2cc(NCc3ccccc3)ncn2)c1 22.3% [at 2.29 µM], CCN1C(=O)[C@H]2[C@H]3[C@H](O)[C@H](O)C/C(=N/O[C@@H](C)c4cn([C@H](CO)Cc5ccccc5)nn4)[C@@H]3CC[C@@H]2C1=O -13.4% [at 11.4 µM] and 2.69% [at 11.4 µM], Cc1cnc(CNc2ncnc3ccc(-c4ccccc4C)cc23)cn1 0.0371% [at 2.29 µM]

AC50, inactive:
O=C(O)C1CCN(c2ncccn2)CC1, Cc1c(C2CCN(CCc3ccccc3)CC2)noc1-c1ccc(Cl)cc1

AC50, inactive and 7.94 µM (active):
O=C(Nc1cc(C(=O)Nc2ccc(S(=O)(=O)O)cc2S(=O)(=O)O)cc(C(=O)Nc2ccc(S(=O)(=O)O)cc2S(=O)(=O)O)c1)Nc1cc(C(=O)Nc2ccc(S(=O)(=O)O)cc2S(=O)(=O)O)cc(C(=O)Nc2ccc(S(=O)(=O)O)cc2S(=O)(=O)O)c1

AC50, active:
Cc1cccc(C(CC(=O)N2CCCC2)c2ccccc2)c1O (stereo not drawn) 3.98 µM, CCCCC1(C)NC(=O)c2c(C)sc(C(=O)OCC)c2N1 (stereo not drawn) 0.282 µM, Cn1nc(C(F)(F)F)c(C(=O)Nc2ccc(F)cc2F)c1Sc1ccc(C(F)(F)F)cc1 4.47 µM, CCOC(=O)C1CCCN(c2ncnc3c2cnn3-c2cccc(C)c2)C1 (stereo not drawn) 12.6 µM, CCOC(=O)c1sc(NC(=O)CSc2nc(C)cc(C)n2)c(C#N)c1C 3.55 µM, O=C(Nc1cccnc1)c1ccc(COc2cc(Cl)ccc2Cl)o1 14.1 µM, CN(C)S(=O)(=O)c1cccc(NC(=O)COC(=O)c2ccc(Br)o2)c1 6.31 µM, Clc1cccc(Nc2nnc(-c3ccccc3)c3ccccc23)c1 3.98 µM, C[C@@H](C(=O)Nc1ccc2ccccc2c1)[C@H]1C[C@]1(C)[C@H](NC(=O)c1cnccn1)c1ccccc1 5.01 µM, COC(=O)c1c(-n2c(C)cc(C=O)c2C)sc2c1CCCC2 1.12 µM, O=C(CN1CCc2ccccc21)NC(=O)NCc1ccco1 15.8 µM, COc1ccc2[nH]cc(CCNc3nc(-c4ccc(N(C)C)cc4)nc4ccccc34)c2c1 0.398 µM, Clc1ccc(-c2nc3ncccn3c2Nc2ccc3c(c2)OCCO3)cc1 4.47 µM, COCCn1c(=O)c(-c2cc(F)cc(F)c2)nc2cnc(Oc3cccc(Cl)c3)nc21 3.98 µM, Cc1cc(C)n(-c2nnc(C)n2/N=C/c2ccccc2OCc2ccccc2Cl)n1 8.91 µM, N#Cc1ccc(-c2ccccc2)nc1SCC(=O)c1cccc(Cl)c1 2 µM, CCC(CC)c1nnc(NC(=O)c2cccc(S(=O)(=O)N3CCc4ccccc43)c2)s1 1.58 µM, CCn1c(-c2nonc2NC(=O)c2ccccc2)nc2ccccc21 0.501 µM, Cc1ccc(S(=O)(=O)N2CCN(Cc3ccccc3C(F)(F)F)CC2)cc1 39.8 µM, Cc1ncsc1C(=O)N1N=C2/C(=C/c3ccccc3)CCCC2C1c1ccccc1 (stereo not drawn) 2.82 µM, Oc1ccc2ccccc2c1/C=C\c1ccc2c(Br)cc(Br)c(O)c2n1 2.51 µM, COC(=O)[C@@]1(Cc2ccccc2)[C@H]2c3cc(C(=O)N4CCCC4)n(Cc4ccc(C)o4)c3C[C@H]2CN1C(=O)c1ccccc1 1 µM, COc1cc(C(=O)OC(C)C(=O)Nc2ccc3c(c2)OCO3)ccc1OCc1c(C)noc1C (stereo not drawn) 11.2 µM, CCOC(=O)c1c(CC(C)C)csc1NC=O 10 µM, O=c1ccn(-c2cccc(C(F)(F)F)c2)nc1-c1ccn(-c2ccccc2F)n1 10 µM, COC(=O)c1sc2ccccc2c1-n1cccc1C(=O)C(=O)Nc1ccc(Cl)cc1 0.1 µM, CCOC(=O)CSC1=NC(=O)/C(=C\c2ccc(Cl)cc2)S1 1.26 µM, CSCC[C@H](NC(=O)c1nn(C)c(=O)c2ccccc12)c1nc2ccccc2[nH]1 2 µM, CN(C)c1ncc2nc(CCc3ccccc3)c(=O)n(-c3ccccc3)c2n1 12.6 µM, COc1cccc(Cn2c(=O)cnc3cnc(Nc4cccc(OC)c4)nc32)c1 2 µM, O=C(CSCc1ccccc1Cl)NN1C(=O)c2ccccc2C1=O 3.98 µM, Cn1cc(-c2nc3cnc(N4CCNCC4)nc3n(C3CC3)c2=O)c2ccccc21 3.98 µM
